For assay [1], the system named is thyroid hormone receptor (rat, GH3 cells). Briefly: qHTS assay to identify small molecule agonists of the thyroid receptor (TR) signaling pathway (AID 743066; calls by dose curve). A general note: qHTS replaces the single test concentration by a dilution series.
Assay [2] deals with Estrogen receptor (Homo sapiens) (UniProt P03372). Briefly: qHTS assay to identify small molecule antagonists of the estrogen receptor alpha (ER-alpha) signaling pathway (AID 743069; active means well fitted curve in the direction sought with a large enough effect in the signal ratio in the repeat runs, not every such curve was filed as active; the % refers to the signal ratio). Put shortly: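 Compound effects are measured against 17beta-estradiol stimulation in HEK293 cells with a UAS-controlled beta-lactamase reporter for ER-alpha. Exposure lasts 18 hr at 37C; LiveBLAzer B/G FRET substrate follows for 2 hr at room temperature.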

Assay [3] in a line: qHTS assay to identify small molecule antagonists of the estrogen receptor alpha (ER-alpha) signaling pathway - cell viability counter screen (AID 743074; calls by dose curve;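 further: HEK293 cells carrying ER-alpha-UAS-bla reporter stimulated with 17beta-estradiol; nearly all actives have a fitted effect of over 45% in size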).
Assay [4] deals with Estrogen receptor (Homo sapiens) (UniProt P03372). Description: qHTS assay to identify small molecule agonists of the estrogen receptor alpha (ER-alpha) signaling pathway (AID 743075; calls by dose curve).
For assay [5] the target is unchanged. Briefly: qHTS assay to identify small molecule agonists of the estrogen receptor alpha (ER-alpha) signaling pathway using the BG1 cell line (AID 743079). Further: nearly all actives have a fitted effect of over 20% in size.
Assay [6] can be described thus: qHTS assay to identify small molecule antagonists of the estrogen receptor alpha (ER-alpha) signaling pathway using the BG1 cell line (AID 743080; calls by dose curve;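 further: BG1 cells stimulated with 17beta-estradiol alongside compound; series mostly up to about 70 µM; nearly all actives have a fitted effect of over 25% in size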). Summed up: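 Seeding, 24 h rest, compound transfer from DMSO, 17beta-estradiol addition, 21.5 h incubation, CellTiter-Fluor (30 min, 37 C), then ONE-Glo (30 min, room temperature): this sequence was run on BG1-Luc-4E2 reporter cells.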

Assay [7] is described as follows: qHTS assay to identify small molecule antagonists of the estrogen receptor alpha (ER-alpha) signaling pathway using the BG1 cell line - cell viability counter screen (AID 743081).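 Further: compound given together with 17beta-estradiol as the ER stimulus; series mostly up to about 70 µM; nearly all actives have a fitted effect of over 45% in size.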
The target in a further assay is Aromatase (Homo sapiens) (UniProt P11511). Briefly: qHTS assay to identify aromatase inhibitors (AID 743083). Further: series mostly up to about 70 µM; nearly all actives have a fitted effect of over 55% in size.
Assay [8] is described as follows: qHTS assay to identify aromatase inhibitors - cell viability counter screen (AID 743084).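 Further: cells stimulated with testosterone during compound exposure; nearly all actives have a fitted effect of over 55% in size.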
The target in assay [9] is Aryl hydrocarbon receptor (Homo sapiens) (UniProt P35869). Briefly: qHTS assay to identify small molecule that activate the aryl hydrocarbon receptor (AhR) signaling pathway (AID 743085). Further: nearly all actives have a fitted effect of over 15% in size. Further: potency means the concentration at half of the fitted maximal effect.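 On activation: HG2L7.5c1 human HepG2 liver cells with stably integrated DRE-driven firefly reporter; series mostly up to about 70 µM.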 Summed up: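 Reporter assay in engineered HepG2 line HG2L7.5c1, whose plasmid carries twenty dioxin responsive elements upstream of firefly luciferase. Treatment lasted 24 h at 37C; ONE-Glo luminescence gauged induction.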

The nature of assay [10]: qHTS assay to identify small molecule that activate the aryl hydrocarbon receptor (AhR) signaling pathway - cell viability counter screen (AID 743086).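 Further: HepG2 liver cells carrying the AhR DRE luciferase reporter; series mostly up to about 70 µM; nearly all actives have a fitted effect of over 45% in size.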 Summed up:
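Cytotoxicity counter screen: CellTiter-Fluor signal (30 min, 37 C) in 4000 HepG2 cells/well carrying the DRE-luciferase reporter, following 24 h compound exposure at 37 C.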

Assay [11] has as its target Peroxisome proliferator-activated receptor gamma (Homo sapiens) (UniProt P37231). Description: qHTS assay to identify small molecule agonists of the peroxisome proliferator-activated receptor gamma (PPARg) signaling pathway (AID 743094; active means well fitted activation curve with a large enough effect in the signal ratio in the repeat runs, not every such curve was filed as active; the % refers to the signal ratio). Summed up:
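GeneBLAzer PPARg UAS-bla HEK293H cells carrying a stably integrated beta-lactamase reporter were pre-incubated 5 h at 37C, then exposed to compounds in DMSO for 17 h at 37C; LiveBLAzer B/G FRET substrate was added for 1 h at room temperature and fluorescence read.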

The target is the same in assay [12]. Description: qHTS assay to identify small molecule antagonists of the peroxisome proliferator-activated receptor gamma (PPARg) signaling pathway (AID 743191; calls by dose curve; further: series mostly up to about 63 µM; nearly all actives have a fitted effect of over 30% in size). Put shortly:
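Beta-lactamase reporter under UAS control in HEK293H PPARg-bla cells; compound treatment 17 h at 37C. Read-out: fluorescence intensity after 1 h room-temperature incubation with LiveBLAzer B/G FRET substrate.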

Assay [13] can be described thus: qHTS assay to identify small molecule antagonists of the peroxisome proliferator-activated receptor gamma (PPARg) signaling pathway - cell viability counter screen (AID 743194). Further: nearly all actives have a fitted effect of over 55% in size. Put shortly: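 Viability was measured as CellTiter-Glo luminescence in GeneBLAzer PPARg UAS-bla HEK293H cells. These cells had been exposed 17 h at 37 C to compounds together with rosiglitazone at 50 nM final, with the beta-lactamase readout taken in the same wells.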

The nature of assay [14]: qHTS assay for small molecule agonists of the antioxidant response element (ARE) signaling pathway (AID 743202; active means well fitted activation curve with a large enough effect in the signal ratio in the repeat runs, not every such curve was filed as active; the % refers to the signal ratio). Summed up:
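An ARE-responsive beta-lactamase gene stably integrated in HepG2 cells serves as reporter. After 5 h plating and 16 h compound incubation at 37 C, fluorescence of the B/G FRET substrate was measured.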

Assay [15] is described as follows: qHTS assay for small molecule agonists of the antioxidant response element (ARE) signaling pathway - cell viability counter screen (AID 743203; calls by dose curve; further: nearly all actives have a fitted effect of over 55% in size). Summed up:
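CellSensor ARE-bla HepG2 cells, 2,000 per well, rested 5 hrs at 37C/5% CO2, then exposed to compound in DMSO for 16 hrs; viability read as CellTiter-Glo luminescence after 30 min at room temperature, in the reporter wells.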

The nature of assay [16]: qHTS assay for small molecule activators of the heat shock response signaling pathway - cell viability counter screen (AID 743209). Further: nearly all actives have a fitted effect of over 50% in size. Summed up: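 CellSensor HSE-bla HeLa cells, plated overnight at 37 C/5% CO2, were exposed to compounds in DMSO for 5 h at 37 C. Viability was then read in the same wells by CellTiter-Glo luminescence after 30 min at room temperature.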
A short description of assay [17]: qHTS assay for small molecule activators of the heat shock response signaling pathway (AID 743210; active means well fitted activation curve with a large enough effect in the signal ratio in the repeat runs, with a control signal flat, not every such curve was filed as active; the % refers to the signal ratio;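 further: HeLa cells with beta-lactamase reporter driven by heat shock elements; series mostly up to about 63 µM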). Put shortly: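 In HSE-bla HeLa cells, 5 h compound incubation (37 C) precedes addition of LiveBLAzer B/G substrate; after 2.5 h at room temperature, fluorescence intensity indicates reporter induction.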

Results filed as inconclusive are left out. Activity calls are given as the source filed them. Unless noted, the call rests on the fitted dose curve; in most records, active means well fitted curve in the direction sought with a large enough effect in the repeat runs; inconclusive means weak or mixed curves; inactive means no such curve, though single readings can be large; an effect the other way counts as inactive or inconclusive.

Chain of Aromatase (Homo sapiens) (P11511 whole entry, looked up): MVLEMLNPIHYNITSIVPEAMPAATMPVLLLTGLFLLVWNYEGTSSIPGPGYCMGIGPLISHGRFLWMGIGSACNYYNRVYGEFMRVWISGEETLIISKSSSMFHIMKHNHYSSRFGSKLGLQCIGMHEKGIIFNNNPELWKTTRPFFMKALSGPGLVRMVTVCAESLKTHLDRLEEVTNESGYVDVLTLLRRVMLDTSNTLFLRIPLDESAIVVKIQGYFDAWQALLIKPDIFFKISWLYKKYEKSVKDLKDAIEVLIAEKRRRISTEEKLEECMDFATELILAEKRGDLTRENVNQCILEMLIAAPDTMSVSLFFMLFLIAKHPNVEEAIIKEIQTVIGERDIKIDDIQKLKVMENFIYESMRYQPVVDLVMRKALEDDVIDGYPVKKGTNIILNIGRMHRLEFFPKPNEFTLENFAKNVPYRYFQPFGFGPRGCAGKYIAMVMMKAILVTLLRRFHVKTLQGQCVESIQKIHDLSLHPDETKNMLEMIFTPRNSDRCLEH
Chain of Aryl hydrocarbon receptor (Homo sapiens) (P35869 whole entry, looked up): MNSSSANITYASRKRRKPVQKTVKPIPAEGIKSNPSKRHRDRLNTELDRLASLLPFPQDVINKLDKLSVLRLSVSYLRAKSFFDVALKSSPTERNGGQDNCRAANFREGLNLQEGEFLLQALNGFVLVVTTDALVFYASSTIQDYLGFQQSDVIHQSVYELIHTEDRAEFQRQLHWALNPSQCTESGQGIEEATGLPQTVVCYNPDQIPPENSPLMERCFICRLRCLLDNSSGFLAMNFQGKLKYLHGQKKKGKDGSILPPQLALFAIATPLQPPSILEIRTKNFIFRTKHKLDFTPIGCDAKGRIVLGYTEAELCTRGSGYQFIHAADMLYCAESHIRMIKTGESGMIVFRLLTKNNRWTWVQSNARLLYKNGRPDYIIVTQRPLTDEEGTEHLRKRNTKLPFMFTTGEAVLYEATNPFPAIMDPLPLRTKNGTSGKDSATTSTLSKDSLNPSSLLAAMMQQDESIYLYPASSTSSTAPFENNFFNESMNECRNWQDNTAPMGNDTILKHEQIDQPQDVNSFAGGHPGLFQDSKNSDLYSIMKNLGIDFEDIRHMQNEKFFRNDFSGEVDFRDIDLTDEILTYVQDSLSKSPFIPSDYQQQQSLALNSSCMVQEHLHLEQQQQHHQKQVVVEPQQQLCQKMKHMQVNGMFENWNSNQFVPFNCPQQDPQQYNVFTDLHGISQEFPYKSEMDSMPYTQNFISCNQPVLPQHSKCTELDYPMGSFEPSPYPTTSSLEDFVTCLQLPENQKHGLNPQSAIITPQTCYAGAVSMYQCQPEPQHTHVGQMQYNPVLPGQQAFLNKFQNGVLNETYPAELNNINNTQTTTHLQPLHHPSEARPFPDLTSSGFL
Chain of Peroxisome proliferator-activated receptor gamma (Homo sapiens) (P37231 whole entry, looked up): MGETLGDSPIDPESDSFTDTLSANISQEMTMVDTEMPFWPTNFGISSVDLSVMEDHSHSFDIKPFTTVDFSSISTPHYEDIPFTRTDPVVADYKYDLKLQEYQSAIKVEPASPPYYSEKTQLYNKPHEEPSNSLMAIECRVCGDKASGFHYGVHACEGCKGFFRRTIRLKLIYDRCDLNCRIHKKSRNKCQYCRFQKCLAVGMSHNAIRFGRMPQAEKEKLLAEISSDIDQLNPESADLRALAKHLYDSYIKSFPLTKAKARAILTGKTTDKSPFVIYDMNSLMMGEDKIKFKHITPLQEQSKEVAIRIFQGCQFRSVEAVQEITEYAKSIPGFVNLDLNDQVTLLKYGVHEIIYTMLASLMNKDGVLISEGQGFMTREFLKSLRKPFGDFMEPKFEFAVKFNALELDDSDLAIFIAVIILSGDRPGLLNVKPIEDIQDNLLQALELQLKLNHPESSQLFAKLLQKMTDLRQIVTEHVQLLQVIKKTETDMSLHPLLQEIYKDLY
Chain of Estrogen receptor (Homo sapiens) (P03372 whole entry, looked up): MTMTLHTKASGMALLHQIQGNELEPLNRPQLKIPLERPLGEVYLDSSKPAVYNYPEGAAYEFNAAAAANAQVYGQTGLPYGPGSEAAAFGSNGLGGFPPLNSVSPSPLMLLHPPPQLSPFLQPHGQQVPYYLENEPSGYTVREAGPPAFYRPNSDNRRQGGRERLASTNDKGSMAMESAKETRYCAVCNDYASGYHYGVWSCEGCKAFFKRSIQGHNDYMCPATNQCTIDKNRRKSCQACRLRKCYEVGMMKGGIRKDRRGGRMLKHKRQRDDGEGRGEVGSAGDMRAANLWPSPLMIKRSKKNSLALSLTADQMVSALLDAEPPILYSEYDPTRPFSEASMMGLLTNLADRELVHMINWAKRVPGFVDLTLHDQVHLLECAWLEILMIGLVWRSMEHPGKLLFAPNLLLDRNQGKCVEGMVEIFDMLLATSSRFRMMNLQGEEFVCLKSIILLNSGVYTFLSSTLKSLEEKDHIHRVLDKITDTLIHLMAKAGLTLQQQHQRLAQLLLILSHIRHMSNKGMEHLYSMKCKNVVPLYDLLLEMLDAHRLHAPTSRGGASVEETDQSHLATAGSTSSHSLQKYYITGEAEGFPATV

For `O=C(O)C(O)[C@H](O)[C@@H](O)[C@H](O)[C@H](O)CO` (stereo not given in full), the Potency result (in assay [1]; in assay [2]; in [4]; in [5]; in assay [6]; in the assay with Aromatase (Homo sapiens)) was “inactive” throughout. The Potency entry in assay [8], in assay [9], in [10], in assay [13] and in assay [14] was “inactive” throughout. Also, the result in assay [3], in assay [7], in assay [11], in assay [12], in assay [15] and in assay [16] was inactive. For the same compound, the compound was called inactive in assay [17].

For the compound `O=C1CC2(CCCC2)CC(=O)N1`, the result in assay [12], in assay [15], in [16] and in assay [17] was inactive. Further, the Potency entry in assay [14] was “inactive”.

Take `CN(C)CCOC(c1ccc(Cl)cc1)c1ccccn1` (stereo not given): the Potency result in [1], in assay [2], in [4], in assay [5], in assay [6] and in assay [8] was “inactive” each time. Besides, the Potency result in assay [9], in assay [10] and in assay [13] was “inactive” in each case. The compound was called inactive in assay [3], in assay [7], in assay [11], in assay [16] and in [17].

With `CSc1nc(NC2CC2)nc(NC(C)(C)C)n1`, the Potency entry (in assay [1]; in the assay with Aromatase (Homo sapiens); in assay [8]; in [10]; in [13]) was “inactive” throughout. For the same compound, the outcome in assay [3], in assay [7], in [11], in assay [12], in [15] and in assay [16] was inactive.

Turning to `O=C(O)C1CCC1`, the call in assay [12], in assay [15], in assay [16] and in assay [17] was inactive. The Potency entry in assay [13] and in assay [14] was “inactive” each time.

With `CCCCCCC(=O)OCC`, the Potency entry (in assay [1]; in assay [2]; in assay [4]; in assay [6]; with Aromatase (Homo sapiens); in [8]) was “inactive” throughout. The Potency result in assay [9] and in assay [10] was “inactive” throughout. The result in assay [3], in [7], in assay [11], in assay [15], in [16] and in [17] was inactive.

As for `Nc1ncnc2c1ncn2Cc1c(F)cccc1Cl`, the compound was called inactive in assay [12], in [15], in [16] and in assay [17]. Moreover, the Potency result in assay [13] and in assay [14] was “inactive” in each case.

Turning to `Nc1[nH]c(=O)ncc1F`, the Potency result (in assay [2]; in assay [4]; in assay [5]; in assay [6]; in the assay with Aromatase (Homo sapiens); in [8]) was “inactive” in each case. For the same compound, the Potency result in assay [9], in assay [10], in assay [13] and in [14] was “inactive” throughout. Besides, the outcome in assay [3], in assay [7], in assay [11], in assay [12], in assay [15] and in assay [16] was inactive. For the same compound, the compound was called inactive in assay [17].

For the compound `CCOC(=O)Cn1c(=O)sc2cccc(Cl)c21`, the Potency entry (in assay [1]; in assay [4]; in assay [5]; in [6]; with Aromatase (Homo sapiens); in assay [8]) was “inactive” each time. Moreover, the Potency entry in assay [10] and in assay [13] was “inactive” in each case. Also, the call in assay [3], in [7], in [11], in assay [12], in [15] and in assay [16] was inactive. Besides, the outcome in assay [17] was inactive. In addition, in [9], the Potency is 30.6 µM (active).

Turning to `NC1CCN(c2cccc(Cl)n2)CC1`, the Potency result (in assay [1]; with Aromatase (Homo sapiens); in assay [8]; in [9]; in [10]; in [13]) was “inactive” throughout. In assay [14], the Potency result was “inactive”. Further, the outcome in assay [3], in assay [11], in [12], in assay [15], in assay [16] and in assay [17] was inactive.

The record behind these values is PubChem BioAssay (Tox21).
